Assay results reported in PubChem BioAssay AID393 (SGCOxCompounds, 2006).
The source made the active and inactive calls. How the calls were made is not given here.

These compounds were tested against Serine/threonine-protein kinase pim-1 (Homo sapiens) (UniProt P11309) (assay: PIM1 kinase ligand binding by thermal shift, biophysical, human, melting temperature shift (AID 393)). Settings: Thermal shift assay, active compounds read high; at 10 µM, protein 2 µM, buffer 10 mM PIPES, pH 6.5, NaCl 150 mM unless noted.
Chain of Serine/threonine-protein kinase pim-1 (Homo sapiens) (P11309 whole entry, looked up): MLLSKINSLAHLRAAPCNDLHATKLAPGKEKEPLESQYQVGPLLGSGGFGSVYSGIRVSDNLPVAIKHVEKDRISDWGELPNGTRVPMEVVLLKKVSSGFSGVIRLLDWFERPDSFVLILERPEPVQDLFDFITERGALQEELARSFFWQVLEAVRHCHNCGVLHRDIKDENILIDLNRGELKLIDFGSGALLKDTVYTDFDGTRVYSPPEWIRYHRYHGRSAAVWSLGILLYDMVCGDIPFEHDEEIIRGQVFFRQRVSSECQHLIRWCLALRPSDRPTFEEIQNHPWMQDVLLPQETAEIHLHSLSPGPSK

Tm shift, active:
N#Cc1ccc(-c2cnc3ccc(NC4CCOCC4)nn23)cc1 5.36 Celsius
CC(C)[C@@H](CO)Nc1ccc2ncc(-c3cccc(OC(F)(F)F)c3)n2n1 8.65 Celsius
Fc1ccc(CNc2ccc3ncc(-c4ccco4)n3n2)cc1 6.35 Celsius [at 5 µM, protein 1 µM, buffer 10 mM HEPES]
CCC(CO)Nc1ccc2ncc(-c3ccc(O)cc3)n2n1 (stereo unspecified) 6.96 Celsius
Clc1cccc(-c2cnc3ccc(NC4CCOCC4)nn23)c1 7.02 Celsius [at 10 µM, protein 3 µM, buffer 10 mM HEPES]
Clc1ccc(-c2cnc3ccc(NC4CCOCC4)nn23)cc1 7.28 Celsius
CCN1/C(=C/C(C)=O)Sc2ccc(OC)cc21 6.4 Celsius [at 10 µM, protein 2 µM, buffer 10 mM Na Citrate, pH 6.5, NaCl 150 mM]
CC(C)[C@@H](CO)Nc1ccc2ncc(-c3ccc(C#N)cc3)n2n1 4.53 Celsius
O=C1NC(=O)c2c1c1c3ccccc3[nH]c1c1[nH]c3cc(Br)ccc3c21 7.64 Celsius
Clc1cccc(Nc2ccn3ncc(-c4ccsc4)c3n2)c1 3.99 Celsius [at 10 µM, protein 2 µM, buffer 25 mM HEPES, pH 7.5, NaCl 250 mM]
O=C(O)c1cccc(-c2cnc3ccc(NCC4CC4)nn23)c1 3.62 Celsius
Cc1cc(O)c2c(c1)C(=O)c1cc(O)cc(O)c1C2=O 6.3 Celsius [at 10 µM, protein 2 µM, buffer 10 mM Na Citrate, pH 6.5, NaCl 150 mM]
O=C1c2ccccc2-c2n[nH]c3cccc1c23 4.2 Celsius [at 10 µM, protein 2 µM, buffer 10 mM Na Citrate, pH 6.5, NaCl 150 mM]
N=C(N)SCCCn1cc(C2=C(c3c[nH]c4ccccc34)C(=O)NC2=O)c2ccccc21 10.7 Celsius [at 10 µM, protein 2 µM, buffer 10 mM Na Citrate, pH 6.5, NaCl 150 mM]
Brc1c(Br)c(Br)c2n[nH]nc2c1Br 4.6 Celsius [at 10 µM, protein 2 µM, buffer 10 mM Na Citrate, pH 6.5, NaCl 150 mM]
Nc1cccc(-c2cnn3ccc(Nc4cccc(Cl)c4)nc23)c1 6.21 Celsius
c1ccc(-c2cnc3ccc(NCc4ccco4)nn23)cc1 3.07 Celsius [at 5 µM, protein 1 µM, buffer 10 mM HEPES]
NCCCn1cc(C2=C(c3c[nH]c4ccccc34)C(=O)NC2=O)c2ccccc21 9 Celsius [at 10 µM, protein 2 µM, buffer 10 mM Na Citrate, pH 6.5, NaCl 150 mM]
c1csc(-c2cnc3ccc(NCC4CC4)nn23)c1 4.75 Celsius [at 5 µM, protein 1 µM, buffer 10 mM HEPES]
O=C(c1ccc(Nc2nccc(-c3cc4ccccc4s3)n2)cc1)N1CCC(N2CCCC2)CC1 3.7 Celsius [at 10 µM, protein 2 µM, buffer 10 mM Na Citrate, pH 6.5, NaCl 150 mM]
COCCNc1ccc2ncc(-c3cccc(Cl)c3)n2n1 6.33 Celsius
